Assay outcomes from PubChem BioAssay.
Shown are actives, neighbours in structure and some others; about 1.8% of the full set was active somewhere.
IkB sig inh: IkB Signaling; Potency, µM (series often up to 57.1 µM); ABC-DLBCL IkBa-CBG/CBR dual luciferase ratio, 4 h; response scale: scaled: untreated 0%, proteasome inhibitor 100%; AID 445, 2006; 110,000 tested, 0.04% active; active = well fitted curve in the direction sought with a large enough effect in the signal ratio, not every such curve was filed as active; inconclusive = small, poorly fitted or top-dose-only effect, or a change in a side signal; the % refers to the signal ratio;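 note: the direction sought is a rising ratio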
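Curves were fitted separately to fusion (green), unfused (red) and ratio luminescence, then classed by r2, magnitude and activity. Cells: OCI-Ly3, 4 h compound plus doxycycline at 37C; 10 uM MG-132 defined full response.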
p53ts 32C kill: qHTS Screen for Compounds that Selectively Target Cancer Cells with p53 Mutations: Cytotoxicity of p53ts Cells at the Permissive Temperature; 130,000 tested, 0.93% active; AID 924, 2007; H1299-p53A138V at 32C, ATP luminescence viability, 24 h; Potency, µM (titrated, usually from 46.1 µM), actives largely listed as cytotoxic; note: nearly all actives have a fitted effect of over 55% in size
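Viability by ATPlite luminescence after 24 h compound treatment (up to 46 uM) at the permissive 32C. Cells are H1299 carrying p53 A138V. Scale runs from DMSO basal to 100 uM tamoxifen as full kill; AC50 from Hill fits.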
Peg3 imprint: qHTS Assay for Compounds that Induce Erasure of Genomic Imprints; mouse ES Peg3-LacZ reporter, beta-gal luminescence, 40 h; 110,000 tested, 0.02% active; Potency, µM (top dose mostly 60.7 µM), usual class: activators
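Imprint erasure is scored as LacZ activity from the silenced maternal Peg3 allele in feeder-free female ES cells cultured 40 h with LIF. Luminescence is normalized to in-plate negative controls and fitted to the Hill equation.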
p53ts 39C kill: qHTS Screen for Compounds that Selectively Target Cancer Cells with p53 Mutations: Cytotoxicity of p53ts Cells at the Nonpermissive Temperature; 130,000 tested, 1.5% active; H1299-p53A138V viability at 39C, ATP luminescence, 24 h; AID 902, 2007; Potency, µM (titrated, usually from 46.1 µM), most hits filed as cytotoxic; note: nearly all actives have a fitted effect of over 55% in size
Numbers stand for hits; - = inactive; ? = inconclusive; . = not tested or not shown; [ ] = another dose, or the depositor's remark. Unless noted, calls come from the whole dose curve; as a rule, active = well fitted curve in the direction sought with a large enough effect; inconclusive = small, poorly fitted or top-dose-only effect, or another doubt; inactive = no such curve, though single readings can be large; an effect the other way counts as inactive or inconclusive.

SMILES	IkB sig inh	p53ts 32C kill	Peg3 imprint	p53ts 39C kill
COc1cccc(-c2nc(NC3CCNCC3)c3ccccc3n2)c1	-[11.4 µM]	?	-	16µM
Cc1conc1NC(c1cccs1)c1ccc2cccnc2c1O (stereo not given)	?	12.6µM	-	?
COc1ccc(C(=O)COC(=O)C(CC(C)C)N2C(=O)c3ccccc3C2=O)cc1 (stereo not given)	.	15.8µM	.	?
Cc1ccc(CN2CCC(CNC(=O)c3cc4ccc5cccnc5c4[nH]3)CC2)cc1	?	?	-[10.9 µM]	13µM
CCOc1ccccc1/C=C/c1onc(C)c1S(=O)(=O)N1CCC(C(=O)N(CC)CC)CC1	-	-	-[10.9 µM]	-
CCc1cccc(CC)c1NC1=NS(=O)(=O)c2ccccc21	-	-	-[10.9 µM]	-
COc1ccc(-c2cc(C(F)(F)F)nc(SCCC(=O)Nc3cc(C)ccc3O)n2)cc1	?	-	-[10.9 µM]	10µM
COc1ccc(NC(=O)Cn2c(=O)n(-c3ccccc3)c(=O)c3c4c(sc32)CCCC4)cc1	?	?	-[10.9 µM]	25µM
CN(C(=O)c1ccncc1)c1nnc(-c2ccccn2)s1	-	-	-	-
O=C(Cn1nc(C(F)(F)F)c2c1CCC2)Nc1ccc(Cl)cc1	?	-	-[10.9 µM]	-
Cc1cnc(CNc2nc(-c3ccc(N(C)C)cc3)nc3ccccc23)cn1	-[11.4 µM]	10µM	.	10µM
COc1ccccc1N=c1oc2cc(O)ccc2cc1C(N)=O	?	?	-	13µM
Cc1csc2nc(COC(=O)c3ccccc3NC(=O)c3ccc(C(C)(C)C)cc3)cc(=O)n12	-	-	-[10.9 µM]	-
CN(CC(=O)O)CC(=O)O	-[11.4 µM]	-[9.22 µM]	-[10.9 µM]	-[9.22 µM]
CCC(=O)Nc1ccc(NC(=O)c2ccccn2)cn1	?	?	-	?
Cc1ccccc1-c1ncnn1-c1sc2c(c1C#N)CCCCC2	?	?	-[10.9 µM]	13µM
Cc1ccc([N+](=O)[O-])cc1S(=O)(=O)N1CCn2cccc2C1c1ccccc1F (stereo not given)	-	-	-[10.9 µM]	-
O=C(NCC(c1ccc(Cl)cc1)N1CCCCC1)c1ccccc1F (stereo not given)	-	-	-[10.9 µM]	-
Cc1cc(C)c2sc(N3CCN(C(=O)C4CC4)CC3)nc2c1	-	?	-[10.9 µM]	7.9µM
Cc1ccc(-n2ncc3c(N4CCN(C)CC4)ncnc32)cc1Cl	?	-	-[10.9 µM]	?
CCc1ccc(-c2nc(CN3CCC(C(=O)NCCN(CC)c4ccccc4)CC3)c(C)o2)cc1	-	-	?	-
COc1ccccc1CNC(=O)CN1C(=O)CSc2ccc(S(=O)(=O)N(C)C)cc21	-	-	-[10.9 µM]	-
Fc1cccc(-n2ncc3c2ncn2nc(Cc4ccccc4)nc32)c1	-	-	-[10.9 µM]	-
CC[C@@H](C)[C@H]1O[C@]2(CC[C@@H]1C)C[C@@H]1C[C@H](C/C=C(/C)[C@H](O[C@@H]3C[C@H](OC)[C@H](O[C@@H]4C[C@H](OC)[C@@H](O)[C@H](C)O4)[C@H](C)O3)[C@@H](C)/C=C\C=C3CO[C@@H]4[C@H](O)C(C)=C[C@@H](C(=O)O1)[C@]34O)O2 (tested in a mixture with another compound)	?	13µM	-	13µM
Cc1cc(C)n(-c2ccc(C(=O)Nc3ccc4c(c3)OCCO4)cc2)n1	?	?	-	?
SMILES	IkB sig inh	p53ts 32C kill	Peg3 imprint	p53ts 39C kill
O=C(Cn1c(=O)n(-c2ccccc2)c(=O)c2ccc(C(=O)NCc3ccc4c(c3)OCO4)cc21)Nc1ccc(Br)cc1F	-	-	-[10.9 µM]	13µM
COc1ccc(-c2nc3nc(C)cc(Nc4cccc(C(F)(F)F)c4)n3n2)cc1	-	-	-[10.9 µM]	-
CCOc1ccccc1NC(=O)c1nc(S(=O)(=O)Cc2cccc(C)c2)ncc1Cl	?	16µM	-[10.9 µM]	3.2µM
O=C(Nc1ccc(NC(=O)C2CCCCC2)cn1)c1ccco1	-	4µM	-	5µM
CCC(=O)N1c2nc(C(C)C)nn2C2(CCCCC2)[C@@H]2CCCC[C@@H]21	?	-	-[10.9 µM]	-
Cc1cccc(Cn2nnc3c(=O)[nH]c(C4CCCN(C(=O)c5ccc(C(C)(C)C)cc5)C4)nc32)c1 (stereo not given)	-	?	-[10.9 µM]	25µM
Cc1cccc(NS(=O)(=O)c2ccc3[nH]c4c(c3c2)CCCCCC4)c1	?	-	-[10.9 µM]	?
CCc1nnc(NC(=O)c2nc(SCc3ccccc3F)ncc2Cl)s1	?	-	-[10.9 µM]	-
Cc1ccn2c(Nc3ccc(C(C)C)cc3)c(-c3cccnc3)nc2c1	?	-	-[10.9 µM]	25.1µM
O=C(Nc1cccc(C(F)(F)F)c1)c1noc2c1CCc1ccccc1-2	?	-	-[10.9 µM]	-
Cc1cc2nc(-c3cccc(NC(=O)c4ccc(Br)o4)c3C)oc2cc1C	?	?	-	?
Nn1c(COc2ccccc2)nnc1SC(F)F	-	-	4µM	-
CN1C2CC(OC(=O)C(CO)c3ccccc3)C[C@@H]1[C@H]1OC21 (stereo not given in full)	.	.	-	.
OC(CN1CCNCC1)Cn1c2ccc(Br)cc2c2cc(Br)ccc21 (stereo not given)	.	?	-	12.6µM
Cc1ccc(S(=O)(=O)NCCc2csc(-c3cccc(F)c3)n2)cc1	?	-	-[10.9 µM]	16µM
CC(C)c1ccc(Nc2c(-c3ccccn3)nc3ccccn23)cc1	?	-	-[10.9 µM]	15.8µM
COc1cc2ccccc2cc1C(=O)Nc1ccc2oc(-c3ccc(Cl)cc3)nc2c1	-	-	-[10.9 µM]	7.94µM
CCN(CCN(C)C)C(=O)C1CCN(S(=O)(=O)c2c(C)noc2/C=C/c2ccccc2F)CC1	-	-	-[10.9 µM]	13µM
CCN1CCN(Cc2ccc(NC(=O)Nc3ccccc3OC)cc2)CC1	-	7.9µM	-	10µM
Clc1ccc(/C=C\c2nc(Cl)c(-c3ccc(Cl)cc3)c(Cl)n2)cc1	-[11.4 µM]	-[9.22 µM]	-[10.9 µM]	-[9.22 µM]
CCCCOc1ccc(CNC(=O)c2ccc(NC(=O)N3CCSc4ncccc43)cc2)cc1	?	-	-[10.9 µM]	-
Cc1ccccc1NS(=O)(=O)c1ccc2[nH]c3c(c2c1)CCCCC3	?	-	-[10.9 µM]	25.1µM
CCCS(=O)(=O)Nc1cc(-c2cn3ccc(C)cc3n2)ccc1C	-	?	-[10.9 µM]	?
Cc1cccc(CNC(=O)C2CCC(CNS(=O)(=O)c3ccc4c(c3)CCCC(=O)N4)CC2)c1 (stereo not given)	-	-	-[10.9 µM]	-
CN(Cc1ccccc1)C(=O)CSc1c2c(nc3ccc(Cl)cc13)CCCC2	?	22.4µM	-[10.9 µM]	?
SMILES	IkB sig inh	p53ts 32C kill	Peg3 imprint	p53ts 39C kill
CCN1CCN(CCCNC(=O)c2cc3c(s2)-c2c(C)cccc2OC3)CC1	?	?	-[10.9 µM]	25µM
CCOc1ccc(NC(=O)c2ccco2)cc1	-	10µM	-	10µM
O=C(NCc1ccc(Cl)cc1)c1ccc(NC(=O)N2CC3CCCN3c3ccccc32)cc1 (stereo not given)	?	-	-[10.9 µM]	-
COc1cccc(CNC(=O)c2cc3c(=O)n(C)c4ccccc4c3n2C)c1	?	-	-[10.9 µM]	10µM
Cc1ccc(NC(=O)Cc2c(C(=O)O)c(C)cn2C)cc1Cl	-	-	-[10.9 µM]	-
CS(=O)(=O)Nc1ccc(Nc2c3ccccc3nc3ccccc23)cc1	-[11.4 µM]	-[9.22 µM]	-[10.9 µM]	-[9.22 µM]
CCC(=O)N1CCc2cc(Br)cc(S(=O)(=O)CCC(=O)N3CCN(c4ccc(OC)cc4)CC3)c21	-	-	-[10.9 µM]	-
Cc1ccc(/C=C/c2onc(C)c2S(=O)(=O)N2CCC(C(=O)N3CCC(N(C)C(C)C)CC3)CC2)cc1	-	?	-[10.9 µM]	20µM
CCOc1ccc(-c2cc(CCCC(=O)Nc3cccc(OC)c3)no2)cc1	3.16µM	-	-	-
CCc1cccc(NC(=O)Cn2c(=O)n(CC(=O)NCCc3ccccc3)c(=O)c3ccccc32)c1	?	10µM	-[10.9 µM]	6.31µM
